PD-1 reversal – activators reversing PD-1 mediated T-cell inhibition. primary human CD4 T cells, PD-L1 beads, CellTiter-Glo 96 h. 29,000 tested, under 10 active. AID 2316. activation, % (no concentration beside the values); call rule not given here;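 further: 0% = median vehicle wells and 100% = positive control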
NOMO-1 viab – STK33 inhibitor candidate reducing NOMO-1 cell viability. 37,000 tested, 7.5% active. inhibition, % (no concentration beside the values). NOMO-1 AML viability, CellTiter-Glo luminescence, 72 h; in the data active means inhibition above about 80%; inconclusive means no clear call, values can overlap the other calls
STK33 inh – blocks human STK33 kinase activity; Q9BYT3; ADP-Glo luminescence, MBP substrate; inhibition, % at 12.5 µM; 27,000 tested, 0.44% active; AID 2322; in the data active means inhibition above about 20%; inconclusive means no clear call, values can overlap the other calls
Target sequence (Q9BYT3 whole entry, looked up): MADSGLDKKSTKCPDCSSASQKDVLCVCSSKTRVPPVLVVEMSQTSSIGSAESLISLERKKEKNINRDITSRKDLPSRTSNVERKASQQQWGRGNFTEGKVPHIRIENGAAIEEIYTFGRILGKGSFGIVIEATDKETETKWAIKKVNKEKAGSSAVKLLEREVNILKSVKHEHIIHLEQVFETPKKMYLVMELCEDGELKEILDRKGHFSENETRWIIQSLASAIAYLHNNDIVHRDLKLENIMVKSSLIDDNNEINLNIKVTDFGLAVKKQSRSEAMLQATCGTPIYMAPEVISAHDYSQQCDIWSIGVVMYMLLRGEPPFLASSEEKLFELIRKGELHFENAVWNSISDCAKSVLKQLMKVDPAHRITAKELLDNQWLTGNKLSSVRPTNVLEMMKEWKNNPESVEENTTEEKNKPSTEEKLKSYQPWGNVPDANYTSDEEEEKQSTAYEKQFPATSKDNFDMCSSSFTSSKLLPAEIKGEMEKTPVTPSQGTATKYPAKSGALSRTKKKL
An asterisk follows results filed as active; u = inconclusive; x = no result given. The sample as a whole holds a higher share of hits than the screen did.

SMILES	PD-1 reversal	NOMO-1 viab	STK33 inh
Cc1noc(C)c1S(=O)(=O)Nc1ccc2c(c1)C(=O)N([C@@H](C)CO)C[C@H](C)[C@@H](CN(C)Cc1ccc(Cl)c(Cl)c1)O2	-2.8	-3.6	x
Cc1ccc(CN2CCN(CCO)CC2)o1	x	x	3.4
CCOC(=O)c1ccccc1NC(=O)C(C)Oc1cc(C)c(Cl)c(C)c1 (centres undefined)	x	35.4	-2.7
COc1ccc(CN(C)C[C@@H]2Oc3ccc(NS(=O)(=O)c4cccs4)cc3C(=O)N([C@H](C)CO)C[C@@H]2C)cc1	-0.9	10.1	x
COc1ccccc1NC(=O)CSc1nnc(-c2cccc3ccccc23)n1-c1ccccc1	0.2	28.7	3.9
C[C@H](CO)N1C[C@H](C)[C@H](CN(C)Cc2ccc(Oc3ccccc3)cc2)Oc2ccc(NS(=O)(=O)c3cccs3)cc2CC1=O	-0.8	31.7	6.8
COc1cccc(NC(=O)c2ccc(OC)c(OC)c2)c1	0.2	38.7	1.4
C[C@@H]1CN([C@H](C)CO)C(=O)c2cc(NC(=O)Nc3cccc4ccccc34)ccc2O[C@H]1CN(C)Cc1ccc(Cl)c(Cl)c1	-2.5	111.5*	4.1
O=C(OC1(C#CCN2CCCCC2)CCCCC1)c1ccccc1	-6.4	116.6*	x
Cc1ccccc1S(=O)(=O)N[C@H]1CCN(Cc2cccc(OCCO)c2)C1	x	x	-2.5
CCOC(=O)c1cc(C#N)c(Nc2ccccc2OC)nc1C(F)(F)F	4.3	23.2	-2.7
C[C@@H]1CN([C@H](C)CO)C(=O)c2cc(NS(=O)(=O)c3ccc(F)cc3)ccc2O[C@H]1CN(C)Cc1ccc(Oc2ccccc2)cc1	x	114.1*	x
O=C(CSc1nnc(-c2ccccc2)c(-c2ccccc2)n1)Nc1cccc(C(F)(F)F)c1	-2.4	27.6	0.4
C[C@H]1CN([C@@H](C)CO)C(=O)c2cc(NS(=O)(=O)c3ccc(F)cc3)ccc2O[C@H]1CN(C)Cc1ccc(Oc2ccccc2)cc1	0.5	11.0	1.3
O=C(COc1ccc(Cl)cc1Cl)Nc1cccc(-c2nnc(-c3ccccc3)o2)c1	-6.6	114.1*	8.1
O=C(NCc1ccco1)C1CC(c2ccccc2Cl)=NO1 (centres undefined)	1.3	61.3	5.9
CC(Oc1ccccc1-c1ccccc1)c1n[nH]c(=S)n1-c1ccccc1 (centres undefined)	0.1	10.7	1.1
O=C(CSc1n[nH]c(-c2ccc(Cl)cc2)n1)Nc1c(F)cc(F)cc1Br	-0.3	3.3	-0.5
C[C@H]1CN([C@@H](C)CO)C(=O)Cc2cc(NC(=O)Nc3ccc(F)cc3)ccc2O[C@H]1CN(C)Cc1ccc(C(F)(F)F)cc1	0.1	126.0*	-2.5
CS(=O)(=O)N(CC(=O)Nc1ccc(I)cc1)c1cccc2ccccc12	-2.2	42.7	2.2
CCOc1ccccc1NC(=O)CSc1nc2ccccc2c(=O)n1-c1ccc(Cl)cc1	-3.0	-14.6	1.1
C[C@@H]1CN([C@@H](C)CO)C(=O)c2cc(NC(=O)Nc3ccc(C(F)(F)F)cc3)ccc2O[C@@H]1CN(C)C(=O)Nc1ccc2c(c1)OCO2	-3.9	102.4*	2.7
C[C@H]1CN([C@@H](C)CO)C(=O)Cc2cc(NC(=O)Nc3ccc4c(c3)OCO4)ccc2O[C@@H]1CN(C)CC1CCCCC1	1.8	92.0*	-1.9
CCn1c2ccccc2n2c(SCC(=O)Nc3ccc(Cl)cc3)nnc12	1.4	8.5	0.2
C[C@@H]1CN([C@H](C)CO)C(=O)c2cc(NC(=O)NC3CCCCC3)ccc2O[C@H]1CN(C)Cc1ccc(Oc2ccccc2)cc1	-1.3	u	0.4
SMILES	PD-1 reversal	NOMO-1 viab	STK33 inh
C[C@@H]1CCCCO[C@@H](CN(C)Cc2ccc(Cl)c(Cl)c2)[C@@H](C)CN([C@H](C)CO)C(=O)c2cc(NC(=O)Cc3ccccc3)ccc2O1	-1.4	102.0*	2.8
COCc1cc(O)c(O)c(O)c1-c1c(COC)cc(O)c(O)c1O	-3.3	96.6*	7.2
CC(=O)Nc1ccc(S(=O)(=O)Nc2ccc(Oc3cccnc3)cc2)cc1	-0.2	58.1	-5.7
O=C(CSc1ccccn1)Nc1ccccn1	-0.4	-2.7	x
C[C@@H]1CN([C@@H](C)CO)C(=O)Cc2cc(NC(=O)Nc3ccc(F)cc3)ccc2O[C@@H]1CN(C)CC1CCCCC1	1.8	80.9*	1.4
COC(=O)COc1cccc(NC(=O)c2cccc(C)c2)c1	-2.4	121.0*	-0.3
c1nncn1N=C1CCCCC1	-0.1	1.6	x
C[C@@H]1CN([C@@H](C)CO)C(=O)Cc2cc(NC(=O)Nc3ccc(C(F)(F)F)cc3)ccc2O[C@@H]1CN(C)C(=O)Nc1ccc(C(F)(F)F)cc1	-2.7	114.4*	-0.6
CCNS(=O)(=O)c1cc(-c2nnc(Nc3ccc(F)cc3)c3ccccc23)ccc1C	-1.0	u	x
COC(=O)c1c(C)oc2ccc(N(C(=O)c3ccncc3)S(=O)(=O)c3ccc(OC)cc3)cc12	-4.0	111.5*	3.2
N#CC(C(=O)c1cccc(C(F)(F)F)c1)=C1SCCCCS1	0.1	57.5	x
C=CCC1C(=O)N(S(=O)(=O)c2ccc(Cl)cc2)N=C1CCC (centres undefined)	-4.8	110.2*	0.7
COc1ccc(NC(=O)Nc2ccc3c(c2)C(=O)N([C@@H](C)CO)C[C@H](C)[C@@H](CN(C)Cc2ccc(Oc4ccccc4)cc2)O3)cc1	-0.8	33.2	2.2
C=C[C@@]12COC(=O)C(=C)C1[C@@H](O)[C@H](C(=C)C(=O)OC)[C@@H](OC(=O)C(=C)CO)C2 (some centres undefined)	-16.4	115.7*	1.5
COc1ccc(-c2c(C#N)c(SCC(N)=O)nc(C)c2C(=O)Nc2ccccc2)cc1	x	30.3	-10.4
COC(=O)c1ccccc1NC(=O)CSc1nc(-c2ccccc2)cc(=O)[nH]1	1.3	-2.9	-0.2
CC(C)NC(=O)N(C)C[C@H]1Oc2ccc(NC(=O)Nc3ccc(C(F)(F)F)cc3)cc2CC(=O)N([C@@H](C)CO)C[C@H]1C	-5.3	113.9*	-3.4
c1nc(NCC2CCCO2)c2sc3nc(N4CCCCC4)c4c(c3c2n1)CCCC4 (centres undefined)	-0.2	36.2	-1.1
CC(=O)Nc1ccc(S(=O)(=O)N2CCCCC2C)cc1 (centres undefined)	1.0	11.1	0.2
CC1(C)C=Cc2c(cc3occ(-c4ccc5c(c4)OCO5)c(=O)c3c2O)O1	x	47.1	5.5
C[C@@H]1CN([C@H](C)CO)C(=O)c2cccc(NC(=O)Nc3ccccc3)c2O[C@@H]1CN(C)Cc1ccc(C(=O)O)cc1	x	-18.4	x
C=CCn1c(=O)c2c(C)c(C)sc2n2c(Nc3ccc(C(=O)OCC)cc3)nnc12	-0.1	29.5	x
O=C(CSc1nnc(-c2ccccn2)n1-c1ccccc1)Nc1cc(C(F)(F)F)ccc1Cl	x	28.1	0.2
CCOC(=O)c1cc(C)nc(Sc2ccccc2NC(=O)c2cccc(C(F)(F)F)c2)c1C#N	-0.7	114.2*	x
CC(=O)OC1CC2(C)C3CC=C4C(CC(O)C(O)C4(C)C)C3(C)CCC2(C)C1C(C)(O)C(=O)CCC(C)(C)O (centres undefined)	1.8	-13.4	-0.8
CCOC(=O)c1c(NC(C)=O)sc2c1CCCCC2	1.0	43.3	x
COc1ccc(NC(=O)Nc2ccc3c(c2)CC(=O)N([C@@H](C)CO)C[C@H](C)[C@@H](CN(C)S(=O)(=O)c2ccc(C)cc2)O3)cc1	-1.7	23.8	4.6

Compound activity deposited in PubChem by Broad Institute.
